Screening results deposited in PubChem by several laboratories.
Insulin prom up: MIN6 insulin promoter up-regulation | 190,000 tested, 0.3% active | MIN6 insulin promoter-GFP reporter, high-content imaging; active compounds read high | AID 1625 | z-score at 5 µM;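 active = z-score above 3 at 5 µM with at least 500 cells counted in the well; inconclusive = wells under 500 cells, flagged as cytotoxic or low count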
L major viab: Leishmania major promastigote growth inhibition; Leishmania major promastigotes, resazurin fluorescence viability; inhibition, % at 10 µM; 200,000 tested, 9% active; in the data active = inhibition above about 50%;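 also: promastigotes grown with compound for 44 hours at 28 °C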
Autophagy HCS: autophagy modulation, high-content screen; AID 463193; MEF GFP-LC3 puncta imaging; test concentration mostly 10 µM; calls only at 10 µM (by protocol); 190,000 tested, 0.98% active;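 active = percentage of spot-positive cells more than 3 SD above its plate mean, without a fluorescence outlier flag or 80% toxicity; inconclusive = no clear call, values can overlap the other calls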;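 also: spot-positive cell cutoff set from DMSO-treated cells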
WT yeast gro inh: growth inhibition of WT yeast, mitochondrial fusion screen. mitochondrial fusion phenotypic screen, WT strain. inhibition, % at 10 µM. 190,000 tested, 2.1% active; in the data active = inhibition above about 58%; tested in S. cerevisiae
INS promoter inh: TRM-6 insulin promoter activity inhibition; TRM-6 cells (human fetal islet line), insulin promoter-eGFP reporter, imaging; reporter expression induced with tamoxifen; inhibition, % at 2 µM; 130,000 tested, 0.9% active;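 active = inhibition above the mean plus 3 SD, with well images judged a real hit on visual review, cut at about 60% in these data, passing the limit was not always enough; inconclusive = inhibition over the cutoff but images rejected on review; inactive = inhibition not above the cutoff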
Starred values were filed as active, the others as inactive; i = inactive; ? = inconclusive; nt = no result given; + = active, no number. This is a sample that favours compounds with a hit; in the whole collection about 11% have one here.

SMILES	Insulin prom up	L major viab	Autophagy HCS	WT yeast gro inh	INS promoter inh
CC(NC(=O)c1ccc2c(c1)OCO2)C1CCCO1 (configuration not stated)	1	-7	i	8	-3
O=C(c1ccc(Cn2c(=S)[nH]c3ccc(Br)cc3c2=O)cc1)N1CCN(C2CCCCC2)CC1	nt	27	i	73*	12
O=C(NCC1(N2CCOCC2)CCCCC1)c1ccc(Cl)c(S(=O)(=O)NCc2ccco2)c1	0.26	93*	i	8	nt
COc1ccc(N(CC(=O)NCCC2=CCCCC2)S(C)(=O)=O)cc1OC	-0.71	1	i	-6	-19
CC1=CC(=O)c2c(O)ccc(O)c2C1=O	?	98*	i	35	nt
CCOc1ccc(NC(=S)N(CCCN2CCCC2)Cc2cccn2Cc2ccc(Cl)cc2)cc1	-2	100*	i	71*	-133
O=C(/C=C/c1ccccc1)c1ccc2c3c(cccc13)CC2	-0.75	71*	i	9	nt
O=C(c1cccc(Cl)c1)N1CCN(c2ccccn2)CC1	0.91	-4	i	2	-68
O=C(CCN1CCCCC1)c1ccccc1	0.95	74*	i	-13	14
Cc1cc(-c2ccccc2)n(-c2cc(N/N=C/c3ccccc3O)ncn2)n1	-1.3	100*	i	22	-147
COC(=O)c1ccc(CSc2nnc(Nc3ccc(C)cc3)s2)o1	0.75	6	i	14	24
Cc1ccccc1NC1=C(Cl)C(=O)N(C2CCCCC2)C1=O	-0.1	37	i	69*	-55
COc1ccc(NC(=O)c2ccc(Cl)c(NC(=O)c3ccncc3)c2)cc1	-0.78	76*	i	12	nt
CC(=O)N1N=C(c2ccco2)CC1c1cccs1 (configuration not stated)	0.38	-4	i	14	11
COCCN1C(=O)N[C@@H](c2ccc(Br)cc2)C(C(C)=O)=C1C	nt	-3	i	-7	40
Cc1ccc(S(=O)(=O)NCCC(c2ccccc2)c2ccco2)cc1 (configuration not stated)	-0.05	-2	i	31	-44
O=C(/C(=C/O)N=Nc1ccccc1)c1ccc(Cl)cc1	0.52	37	i	68*	6
CCOc1ccccc1-c1c2cc(O)c(=O)cc-2oc2cc(O)c(O)cc12	8.1*	-11	i	3	nt
CCN=C1S/C(=C\c2ccc(OC)c(OCC)c2)C(=O)N1CC	-0.81	70*	i	11	17
NCC12CC3CC(CC(O)(C3)C1)C2	0.19	0	i	6	11
COc1ccccc1NS(=O)(=O)c1cc(NC(=O)c2cccs2)ccc1N1CCOCC1	0.1	nt	nt	nt	nt
O=C(Nc1nc2ccccc2[nH]1)c1ccc(Br)o1	-1	16	i	2	8
CC(=O)Nc1ccc(NC(=O)c2c(C)nn(-c3ccccc3)c2Cl)cc1C	1.2	6	i	-10	33
CCCCC(=O)NC(=S)Nc1ccccc1N1CCCCC1	0.61	9	i	65*	21
O=[N+]([O-])c1ccc(-c2cn3nc(-c4ccccc4)c(-c4ccccc4)nc3n2)cc1	1.9	nt	nt	nt	nt
SMILES	Insulin prom up	L major viab	Autophagy HCS	WT yeast gro inh	INS promoter inh
C=CCc1cc(Cl)ccc1OCCOCCN(C)C	0.1	100*	i	25	nt
COc1ccc(C(=O)N2CCOCC2)cc1Br	-1	-9	i	0	-29
Cc1cc(C(=O)COc2ccc3ccc(=O)oc3c2)c(C)n1C	-0.43	-6	i	-18	nt
Cn1c(=S)n(CCC(=O)O)c2ccccc21	-0.29	-7	i	-4	11
O=C(Nc1ccccc1)NC1CCCCC1	-0.5	2	i	4	28
COCCNC(=O)NC(=O)CN1CCCc2ccccc21	0.12	-1	i	-2	nt
N#Cc1ccsc1NC(=O)CN1CCOCC1	0.25	nt	nt	nt	nt
CN(CC(=O)Nc1cccc(F)c1)C(=O)CCCc1cccs1	0.2	-1	i	0	nt
O=C(CSc1nc2ccccc2c(=O)n1Cc1ccco1)N1CCCCCC1	-1.3	79*	i	3	nt
CC(CNS(=O)(=O)c1cc(Cl)ccc1Cl)CN(C)C (configuration not stated)	-0.12	5	i	-1	20
Cc1nonc1OCCNc1ccc([N+](=O)[O-])cc1	-0.26	-7	i	-3	42
O=C1CC(N2CCN(C/C=C/c3ccccc3)CC2)C(=O)N1CCc1ccccc1 (configuration not stated)	-0.75	93*	i	-7	18
COc1c(F)c(F)c(C(=O)Nc2ccc(N3CCN(Cc4ccccc4)CC3)cc2)c(F)c1F	-0.88	52*	i	26	-32
COc1cc(CN2CCN(c3cccc(Cl)c3)CC2)cc(OC)c1OC	nt	88*	i	8	-43
CCc1ccccc1NS(=O)(=O)c1ccc2[nH]cc(C(=O)NCC3CCCO3)c(=O)c2c1 (configuration not stated)	nt	6	i	-19	nt
C=CCO/N=C(/CCC)C1=C(N)CC(C)(C)CC1=O	-0.74	0	i	-4	nt
COc1cccc(CNc2nc3ccccc3n2CCN2CCCCC2)c1	-1.5	44	i	31	nt
CNC(=S)NCCc1c[nH]c2ccc(OC)cc12	0.01	-5	i	-13	nt
COC(=O)[C@@]1(Cc2ccc(F)cc2)[C@H]2c3cc(C(=O)N(C)C)n(CCc4ccccn4)c3C[C@H]2CN1C(=O)c1ccccc1	-0.9	91*	i	-5	-35
Cc1ccc(C)c(S(=O)(=O)NC(CCC(N)=O)C(=O)O)c1 (configuration not stated)	1.2	4	i	nt	31
Cc1cc(C)c(C)c(OCCOCCNCc2ccccc2)c1	-0.33	77*	i	26	-133
CCOC(=O)c1csc(NC(=O)Nc2cccc(Cl)c2)n1	-0.07	87*	i	-6	41
c1ccc(Nc2nc(NCC3CCCO3)c3ccccc3n2)cc1 (configuration not stated)	-0.87	99*	i	32	27
COCCNC(=O)COC(=O)c1cccnc1SC	nt	-5	i	0	nt
COc1ccc(CNC(=O)C(=O)NCCCn2ccnc2)cc1	1.1	-2	i	-1	-33
N=c1n(CCN2CCCCC2)c2ccccc2n1CC(=O)c1ccc(Cl)c(Cl)c1	0	nt	nt	nt	nt
CCOC(=O)C1CCN(c2nc3ccccc3nc2C(C#N)C(=O)OC(C)COC)CC1 (configuration not stated)	-1.3	0	i	-6	-34
Cc1nc2cc(-c3sccc3-n3cccc3)nn2c(C)c1C	nt	8	i	4	14
NC(=O)CC[C@H](NC(=O)OCc1ccccc1)C(=O)OCc1ccc(Cl)cc1	1.2	21	i	-1	-22
